Measured values as given in PubChem BioAssay AID2732 (Emory University Molecular Libraries Screening Center, 2010).
The campaign covered roughly 220,000 compounds. About 8,200 (3.7%) were called active. The sample holds actives, similar compounds and a random draw of the others, so the mix is not that of the screen.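 How the source made its calls: active means compounds that reduced the stress-induced luciferase reporter signal by more than about 70% of percent inhibition (limit read from the data); inactive means the rest.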

Assay: blockers of ER-stress CHOP reporter expression – cell-based, unfolded protein response, luciferase reporter, primary screen (AID 2732);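 further: 0% = tunicamycin plus vehicle and 100% = wells without tunicamycin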
Conditions: CHO-K1 CHOP-promoter luciferase, tunicamycin-induced, 15-18 h; at 10 µM; hits give high values

inhibition, inactive:
O=C(CSc1nc2ccccc2o1)N/N=C/c1ccccc1C(=O)O -2.6%
C=CCN1CC(C)/C(=N\O)CC1C (stereo unspecified) -23.6%
CC(C)Cc1nc(Nc2ccc(S(=O)(=O)N3CCCC3)cc2)c2nnn(Cc3ccccc3)c2n1 27.2%
Fc1ccc(Nc2nnns2)cc1 3.88%
CCC1=C/C(=C\c2ccc3c(c2)OCO3)C(=O)S1 47.3%
O=S(=O)(c1ccc(F)cc1)N1CC=C(c2ccccc2)CC1 5.87%
O=C1c2cccc3cc(Br)cc(c23)C(=O)N1Nc1ccccc1 63.7%
COc1cc(C(F)(F)F)nc2c(Br)c(C(C)(C)C)nn12 15%
O=C(Cc1ccccc1)N/N=C/c1ccc(Cl)cc1Cl -13.9%
FC(F)(F)Oc1ccc(-c2cn3cccnc3n2)cc1 2.48%
COc1ccccc1CNC(=O)Cn1c(=O)oc2cc(Cl)ccc21 4.18%
CCc1nc(NCCO)c(C#N)c2c1CCCC2 17.2%
COc1ccc2nc(Nc3nc4ccc(NC(C)=O)cc4s3)sc2c1 -58.2%
O=c1cc(CCl)nc2scc(-c3ccccc3)n12 -35.4%
COc1ccc2c(CC(=O)OCC(=O)NC(N)=O)coc2c1 8.09%
COc1ccc2c(c1)c1ncn(Cc3ccccn3)c(=O)c1n2C 18.8%
Cc1ccc2c(c1)c1ncn(Cc3ccc(F)cc3)c(=O)c1n2C 21.6%
Cc1cccc(OCCC(=O)Nc2cc(S(=O)(=O)N3CCCCC3)ccc2N2CCOCC2)c1 40.4%
CCOC(=O)CC(=O)CSc1nc(-c2ccccc2)cc(-c2ccc(Cl)cc2)c1C#N -3.89%
O=C(OCC(=O)c1cccs1)C1=COCCO1 17.6%
O=C(NN1C(=O)C2C(C1=O)C1C=CC2C12CC2)c1ccccc1Cl (stereo unspecified) 3.92%
CCC1=NN2C(=N)/C(=C/c3cc(C)n(-c4ccccc4)c3C)C(=O)N=C2S1 -8.4%
C/C(Cc1ccccc1)=N\NC(=O)CNC(=O)c1ccccc1Cl -14.9%
O=C(NC(=O)N1CCSCC1)c1c(Cl)cccc1Cl 12.1%
Cc1ccc(-c2cn3cc([N+](=O)[O-])ccc3n2)cc1 54.5%
Cn1c(SCC(=O)Nc2ccc(Br)cc2F)nnc1-c1ccco1 24.1%
CC(C)(C)C(=O)NC(NC(=S)Nc1ccc(S(N)(=O)=O)cc1)C(Cl)(Cl)Cl (stereo unspecified) -6.4%
O=C(CSc1nc2ccccc2s1)Nc1ccc(C(=O)O)cc1 -1.84%
O=C1COc2ccc(C(=O)COC(=O)c3cccnc3Cl)cc2N1 -9.06%
O=C(Nc1ccc(N2CCOCC2)nc1)c1c(F)cccc1F -6.02%
CCOC(=O)C1=C(C)NC(=S)NC1c1cccs1 (stereo unspecified) 0.7%
Cc1ccc(/C=N/NC(=S)Nc2cccc(S(=O)(=O)N(C)C)c2)o1 36%
Clc1ccc(C[n+]2cc(-c3ccccc3)n3c2CCC3)cc1 9.23%
CCOC(=O)CSc1nc(C)c(Oc2ccc(Cl)cc2Cl)c(=O)[nH]1 10.4%
CCc1cccc(CC)c1NC(=S)Nc1ccc2cn[nH]c2c1 22.1%
COc1cccc(/C=N/Nc2ncc(C(F)(F)F)cc2Cl)c1O 46.9%
O=C(Nc1ccccc1)O/N=C1/CCCc2occc21 -8.45%
Cc1n[nH]c(=S)n1/N=C/c1ccc(Br)o1 14.2%
CCn1nc(C)c(/C=N/NC(=O)Cc2ccc(Cl)cc2)c1C 14.1%
Cc1ccc(SCCC(=O)Nc2cc(C)on2)cc1 20.7%
COC(=O)c1cn(C(=O)c2ccc(Cl)cc2)c2ccccc12 9.55%
C/C(=N/NC(=O)c1ccn(C)n1)c1ccncc1 12.5%
Cc1ccc(S(=O)(=O)N2CCN(S(=O)(=O)N3CCOCC3)CC2)cc1 -15%
Cc1ccc(-c2cc(C(=O)N/N=C/C=C/c3ccccc3)n[nH]2)o1 13.4%
N/C(=N\S(=O)(=O)c1cc(C(F)(F)F)cc(C(F)(F)F)c1)c1cccs1 34.7%
O=c1cc(N2CCN(Cc3ccccc3)CC2)c(-c2ccccc2)n[nH]1 26.9%
Cc1ccccc1-c1n[nH]c(=S)n1C -13.1%
Cc1[nH]n(C)c(=O)c1C(=O)c1c(-c2c(Cl)cccc2Cl)noc1C -56.3%
CCn1c(=O)c([N+](=O)[O-])c(NCc2ccc3c(c2)OCO3)c2ccccc21 22.4%

inhibition, active:
Cc1sc2nc(COC(=O)C(NC(=O)c3ccc(Cl)cc3Cl)C(C)C)[nH]c(=O)c2c1C (stereo unspecified) 95.4%
COc1ccc(Cn2c(C)c(C)c(C#N)c2NC(=O)Nc2ccc(F)cc2)cc1 94.3%
CSc1nc(-c2ccccc2)nc(C(Cl)Cl)n1 102%
COc1ccc(C(=O)/C=C/Nc2ccccn2)cc1 73.5%
COCCN(CCOC)S(=O)(=O)c1ccc(C(=O)Nc2nc3c(s2)CCc2ccccc2-3)cc1 82.3%
CCOc1ccc(S(=O)(=O)NCCSc2ccccc2)cc1 95.6%
FC(F)(F)c1nc2ccccc2nc1N/N=C/c1ccc(Cl)cc1 70.3%
CC1(C)COC(c2cccn2Cc2ccccc2Cl)=N1 71.8%
Oc1c(Br)cccc1/C=N/Nc1c(F)c(F)c(F)c(F)c1F 89.8%
Cc1ccc(NC(=S)NC(NC(=O)Cc2cccc3ccccc23)C(Cl)(Cl)Cl)cc1 (stereo unspecified) 110%
Cc1cccc(N(C)C(=O)c2cc3c(=O)[nH]c4ccc(C)cc4c3s2)c1 80.4%
C=CC[n+]1c(-c2ccc(C)cc2)csc1NNC(=O)Nc1ccccc1 75.9%
